Compound activity from PubChem.
In the library only some 3.6% were active in any assay of this set; here they are far more common.
Mdm2 MdmX PPI: inhibitors of human Mdm2-MdmX association, primary screen, cell-based, luminescence, split luciferase, SaOS-2, uHTS | inhibition, % at 8 µM | SaOS-2 split-luciferase Mdm2/MdmX complementation | hit rate 3% among 330,000;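 active = inhibition of at least 50% at 8 µM in the primary screen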
Target sequence (O15151 whole entry, looked up): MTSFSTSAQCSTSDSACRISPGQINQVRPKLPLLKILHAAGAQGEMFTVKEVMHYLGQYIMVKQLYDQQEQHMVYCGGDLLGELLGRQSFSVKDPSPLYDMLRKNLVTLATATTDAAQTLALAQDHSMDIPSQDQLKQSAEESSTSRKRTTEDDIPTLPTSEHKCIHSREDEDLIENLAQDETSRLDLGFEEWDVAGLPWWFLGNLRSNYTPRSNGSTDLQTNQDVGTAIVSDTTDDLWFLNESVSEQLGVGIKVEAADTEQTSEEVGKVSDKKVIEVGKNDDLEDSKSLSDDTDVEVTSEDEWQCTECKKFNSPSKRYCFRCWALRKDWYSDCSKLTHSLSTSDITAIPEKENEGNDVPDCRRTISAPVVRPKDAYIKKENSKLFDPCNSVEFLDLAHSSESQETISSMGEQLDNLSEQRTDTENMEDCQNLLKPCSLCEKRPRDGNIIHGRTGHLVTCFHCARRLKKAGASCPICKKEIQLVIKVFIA
Target sequence (Q00987 whole entry, looked up): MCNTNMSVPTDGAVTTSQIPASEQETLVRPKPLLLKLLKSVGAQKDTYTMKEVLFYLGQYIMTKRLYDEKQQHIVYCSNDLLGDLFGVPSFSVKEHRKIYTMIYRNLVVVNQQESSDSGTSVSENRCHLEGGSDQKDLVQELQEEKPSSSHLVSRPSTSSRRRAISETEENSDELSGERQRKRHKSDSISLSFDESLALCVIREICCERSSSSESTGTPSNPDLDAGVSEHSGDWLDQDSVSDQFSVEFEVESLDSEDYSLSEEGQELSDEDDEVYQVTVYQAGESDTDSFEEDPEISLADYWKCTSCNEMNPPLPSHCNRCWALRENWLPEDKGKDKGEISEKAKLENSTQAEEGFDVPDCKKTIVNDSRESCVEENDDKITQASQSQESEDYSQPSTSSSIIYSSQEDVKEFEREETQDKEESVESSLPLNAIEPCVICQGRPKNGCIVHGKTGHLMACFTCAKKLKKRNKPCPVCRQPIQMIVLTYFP
HSP90 refold inh: HSP90 inhibitors, primary screen, cell lysate, luminescence; Heat shock protein HSP 90 (rabbit reticulocyte lysate; luciferase refolding); AID 1789, 2009; hit rate 0.91% among 290,000; inhibition, % at 5.6 µM; Rabbit reticulocyte lysate, luciferase refolding luminescence, 3 h;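 active = inhibition above the screen-wide mean plus 3 SD, computed separately per campaign, cut at about 16% in these data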;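 also: 0% = DMSO wells and 100% = 60 µM geldanamycin wells; inhibitors lower the luminescence because luciferase stays unfolded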
KKLEB cytotox: cytotoxicity in KKLEB CF airway cells, primary screen, cytotoxicity control for CF NF-kB inhibitor project, cell-based, uHTS, fluorescence assay plates. KKLEB CF airway cells viability, ATPlite luminescence, overnight; active compounds read low; cells stimulated with P. aeruginosa culture filtrate. activity change (cytotoxicity), % at 5 µM. hit rate 0.36% among 360,000. AID 602141, 2011;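 active = corrected activity change at or below -50% at 5 µM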
LGR2 antag: inhibitors of bursicon-induced LGR2 CRE-luciferase signal, primary screen, cell-based, HEK293, CRE-luciferase reporter, bursicon stimulation; Drosophila bursicon receptor LGR2 (rickets); bursicon-stimulated, 4 h; inhibition, % at 9.99 µM; hit rate 0.35% among 380,000; AID 720647, 2013;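 active = drop in luminescence signal, shown as inhibition above about 50% in the replicate tests, limit read from the data, passing the limit was not always enough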;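 also: agonist challenge used bursicon conditioned medium at about half maximal strength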
Peg3 prom inh: Peg3 promoter-driven luciferase inhibitors, primary screen, cell-based, HeLa, luciferase luminescence; HeLa PEG-Prom luciferase reporter, overnight; inhibition, % at 20 µM; hit rate 1.7% among 360,000;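 active = inhibition of at least 50% at 20 µM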
CF NFkB inh: inhibitors of PAF-induced NF-kB signaling, primary screen, cell-based, GFP fluorescence, uHTS. KKLEB NF-kB-GFP reporter, GFP fluorescence overnight. inhibition, % at 5 µM. hit rate 0.86% among 360,000;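 active = at least 50% inhibition at 5 µM, scaled per plate between neutral and stimulator controls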;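 also: PAF is a Pseudomonas aeruginosa culture filtrate used as stimulus; plate controls were PAF-stimulated DMSO wells for no effect and unstimulated DMSO wells for full effect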
Mdm2 MdmX conf: Mdm2-MdmX complex disruptors, retested hits, confirmation, luminescence, single concentration. shares compounds with Mdm2 MdmX PPI. Mdm2-MdmX binding, luminescent assay. inhibition, % at 8 µM. hit rate 55% among 10,000; in the data active = inhibition above about 40%
FLuc counter: full-length luciferase signal inhibition, confirmation, counter-screen for Mdm2/MdmX interaction inhibitor project, cell-based, single concentration, SaOS-2; shares compounds with Mdm2 MdmX PPI; SaOS-2 full-length luciferase counterscreen, luminescence; inhibition, % at 8 µM; hit rate 77% among 6,200;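 active = mean inhibition at 8 µM reaching about 37%, which flags the compound as non-specific, limit read from the data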;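 also: p53-null SaOS-2 cells with luciferase driven by a doxycycline-inducible promoter; compound on cells about two nights before reading with doxycycline added after day one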
* = called active by the depositor; ? = inconclusive; . = not tested or not shown.

SMILES | Mdm2 MdmX PPI | HSP90 refold inh | KKLEB cytotox | LGR2 antag | Peg3 prom inh | CF NFkB inh | Mdm2 MdmX conf | FLuc counter
O=C(N/N=C/c1cccs1)c1ccccn1 | -18 | 4 | 15 | -18 | -142 | -1 | . | .
N/C(=N\OC(=O)N1CCOCC1)c1ccccc1 | 64* | -1 | 4 | . | -44 | -12 | 6 | .
CC(=O)Oc1c(C)cc(Cl)cc1C(=O)Nc1ccc([N+](=O)[O-])cc1Cl | 99* | 1 | -78* | -30 | -13 | 63* | 81* | 28
COc1ccc(N=C2S/C(=C\c3ccc(Cl)c([N+](=O)[O-])c3)C(=O)N2CCN(C)C)cc1 | 100* | 2 | -14 | ? | 105* | 50 | 67* | 14
COC(=O)c1c(-c2cccc3ccccc23)csc1NC(=O)Cc1ccc(OC)c(OC)c1 | 62* | 10 | -5 | . | 34 | 26 | 51* | 48*
COc1ccc(NC(=O)Nc2ccc3c(c2)C(=O)N([C@@H](C)CO)C[C@@H](C)[C@H](CN(C)S(=O)(=O)c2ccc(F)cc2)OCCCC[C@@H](C)O3)cc1 | . | . | . | -15 | . | . | . | .
Cc1ccc(C(C)NC(=O)c2cc3cc(Br)ccc3oc2=N)cc1 (stereo unspecified) | 51* | 0 | -7 | -3 | 33 | 28 | 35 | .
C[C@H](NC(=O)C[C@H]1C=C[C@H](NC(=O)Cc2ccccn2)[C@H](CO)O1)c1ccccc1 | . | . | . | -4 | . | . | . | .
O=C(O)C[C@@H]1C=C[C@@H](NC(=O)Nc2ccccc2)[C@H](CO)O1 | . | . | . | 5 | . | . | . | .
CC1(c2ccccc2)CC(C)(C)N2C(=O)C3(C(C#N)=C(N)Oc4cc(O)ccc43)c3cccc1c32 (stereo unspecified) | 18 | 4 | 4 | -3 | 22 | 13 | . | .
COc1ccc(CN(C)C[C@@H]2Oc3ccc(NC(=O)C4CC4)cc3CC(=O)N([C@H](C)CO)C[C@@H]2C)cc1 | . | . | . | -4 | . | . | . | .
CC(=O)N1CCC2(CC1)C/C(=N\NC(=S)Nc1ccc(C)cc1)c1cc(O)ccc1O2 | 75* | 3 | -13 | -20 | -4 | 4 | 40* | 93*
CO[C@@H]1CN(C)C(=O)c2ccc(NC(=O)Nc3cc(F)ccc3F)cc2OC[C@H](C)NC[C@H]1C | . | . | . | 12 | . | . | . | .
COc1ccc(Cn2c(-c3ccc(C)cc3)c[n+]3ccccc23)cc1 | 62* | -4 | -8 | 13 | 3 | 22 | 37 | 65*
COc1ccc(N(C)C(=O)c2cc3c(s2)-c2ccccc2OC3)c(OC)c1 | -16 | -1 | -5 | -5 | -26 | 1 | . | .
Cc1ccc(S(=O)(=O)c2nc(S(C)(=O)=O)sc2N2CCCCC2C)cc1 (stereo unspecified) | 57* | 1 | -11 | 19 | 43 | 41 | 41* | 40*
C[C@H](CO)N1C[C@H](C)[C@H](CN(C)C(=O)NC2CCCCC2)Oc2ncc(/C=C/c3ccccc3)cc2C1=O | . | . | . | -12 | . | . | . | .
CN1C(=O)c2cc(NC(=O)C3CC3)ccc2OC[C@@H]2O[C@@H](CC(=O)O)CC[C@H]21 | . | . | . | 10 | . | . | . | .
Cc1oc(-c2ccccc2Cl)nc1CSCC(=O)N1CCCC1 | 78* | -1 | 13 | . | 2 | -4 | 84* | 26
COc1ccc(NS(=O)(=O)c2cc(NC(=O)c3ccc(Cl)cc3)ccc2N2CCOCC2)cc1 | 82* | . | -34 | 16 | 44 | 42 | 67* | 27
CC1=CC(=O)C(C(C)C)=C/C1=C(\c1cc(C(C)C)c(OP(=O)(O)O)cc1C)c1ccccc1C(=O)O | 75* | 3 | 12 | 27 | 67* | -31 | 68* | 50*
COc1ccc(-c2csc3nc(C)nc(N4CCC(C)CC4)c23)cc1OC | 66* | 3 | -14 | -16 | -4 | -16 | 38 | 84*
CC[n+]1c(C)sc2c(C)cc(C)cc21 | 0 | -1 | 3 | 12 | -1 | -13 | . | .
O=C(C1CCC1)N1C[C@H]2[C@@H](c3ccccc31)[C@H](CO)N2C(=O)c1ccccc1 | . | . | . | -21 | . | . | . | .
NC(=O)CC(NC(=O)Cc1cccc2ccccc12)c1ccc(NC2CCN(Cc3ccccc3)CC2)c([N+](=O)[O-])c1 (stereo unspecified) | 55* | -4 | 6 | -9 | 2 | -9 | 14 | .
SMILES | Mdm2 MdmX PPI | HSP90 refold inh | KKLEB cytotox | LGR2 antag | Peg3 prom inh | CF NFkB inh | Mdm2 MdmX conf | FLuc counter
CO[C@@H](CN(C)S(=O)(=O)c1ccc(Cl)cc1)[C@H](C)CN(C(=O)Nc1ccccc1F)[C@H](C)CO | . | . | . | -8 | . | . | . | .
Cc1sc(NC(=O)CCl)c(C(=O)c2ccccc2)c1C | 54* | 4 | -22 | . | 38 | 17 | 4 | .
O=C(Nc1nc(-c2ccccn2)cs1)Nc1ccc(F)cc1F | 59* | 3 | -4 | -40 | -136 | 10 | 44* | 51*
CC(C)NC(=O)N(C)C[C@@H]1OCCCC[C@H](C)Oc2ccc(NC(=O)Nc3ccc(F)cc3)cc2C(=O)N([C@@H](C)CO)C[C@H]1C | . | . | . | 6 | . | . | . | .
COc1cccc(OC)c1OCc1cc(C2C3CCCC=C3C(C#N)=C(N)C2(C#N)C#N)c(C)cc1C (stereo unspecified) | 51* | 3 | -3 | . | 14 | 5 | 1 | .
COCC(=O)Nc1ccc2c(c1)OC[C@@H](C)N(Cc1ccccn1)C[C@H](C)[C@H](OC)CN(C)C2=O | . | . | . | 8 | . | . | . | .
CN1c2ccc(-c3ccc(F)cc3)cc2[C@H]2[C@H](CCN2C(=O)c2ccncc2)[C@@H]1CO | . | . | . | 12 | . | . | . | .
CCc1nc2c(sc3nc4c(cc32)COC(C)(C)C4)c(=O)n1Cc1ccco1 | 24 | 6 | -2 | -32 | 2 | 9 | . | .
CC(C)Cn1c(N)c(C(=O)CSc2cc(Cl)ccc2Cl)c(=O)n(C)c1=O | 69* | 4 | . | . | . | . | -2 | .
O=S(=O)(Nc1ccccc1)c1ccc(-c2cnc(C3CC3)o2)cc1 | 49 | 4 | -6 | 12 | 17 | 22 | . | .
O=C1C(Cc2ccccc2)Nc2ncnc(N3CCc4ccccc4C3)c2N1Cc1ccc(Cl)cc1 (stereo unspecified) | 56* | . | 3 | . | 51* | 16 | 49* | 57*
